# Laboratory results: the antibiotic and cytotoxicity screens of Wong et al. (2023)
# Out of some 39,000 compounds screened, about 3,300 (8.5%) were called active. The sample as a whole holds a higher share of actives than the screen did.
# System: HepG2
# Test: cytotoxicity call (relative viability < 0.9)
# Settings: 10 µM
row,Structure (SMILES),cytotoxicity call
1,COc1ccc(NC(=O)N2C[C@@H](O)COC[C@H]3O[C@@H](CC(=O)NCc4ccccc4OC)CC[C@@H]32)cc1,inactive
2,C[C@H]1CCCCO[C@H](CN(C)S(=O)(=O)c2ccccc2)[C@@H](C)CN([C@@H](C)CO)C(=O)c2cc(NC(=O)Nc3cccc4ccccc34)ccc2O1,inactive
3,Cc1noc(C)c1NC(=O)Nc1ccc2c(c1)C(=O)N([C@H](C)CO)C[C@@H](C)[C@H](CN(C)C(=O)C1CCCCC1)OCCCC[C@@H](C)O2,inactive
4,O=C(CS)NCCCCCCNC(=O)[C@@H]1C[C@@H]2C(=O)N[C@@H](Cc3ccccc3)C(=O)N2[C@@H]1c1ccc(O)cc1,inactive
5,C[C@H]1CN([C@@H](C)CO)C(=O)c2cc(NS(=O)(=O)c3ccccc3)ccc2O[C@H]1CN(C)Cc1ccc(Cl)c(Cl)c1,inactive
6,C[C@@H]1CN([C@H](C)CO)C(=O)c2cccc(NC(=O)c3nc4ccccc4s3)c2O[C@H]1CN(C)Cc1ccc(Oc2ccccc2)cc1,inactive
7,CC(C)(O)C#Cc1cccc(-c2nc(C(=O)NCCCN3CCOCC3)cc3c2[C@@H](CCO)N(S(=O)C(C)(C)C)C3)c1 (stereo partly drawn),inactive
8,C[C@@H]1CN([C@H](C)CO)C(=O)c2cc(NC(=O)Nc3ccccc3)ccc2O[C@@H]1CN(C)Cc1ccc(-c2ccccc2)cc1,active
9,C[C@H]1CN([C@@H](C)CO)C(=O)c2cccc(NS(=O)(=O)c3ccc(F)cc3)c2O[C@H]1CN(C)S(=O)(=O)c1ccccc1,inactive
10,COc1ccc(S(=O)(=O)Nc2ccc3c(c2)C(=O)N([C@H](C)CO)C[C@H](C)[C@H](CN(C)C(=O)Nc2ccc(C(F)(F)F)cc2)OCCCC[C@H](C)O3)cc1,inactive
11,Cc1noc(C)c1S(=O)(=O)Nc1ccc2c(c1)C(=O)N([C@H](C)CO)C[C@H](C)[C@@H](CN(C)Cc1ccc(C(=O)Nc3ccccc3N)cc1)OCCCC[C@@H](C)O2,active
12,CC(O)C(N)C(=O)O (stereo not drawn),inactive
13,C[C@H](CO)N1C[C@H](C)[C@@H](CN(C)C(=O)Nc2ccccc2)Oc2cc(C#C[C@@H](C)O)ccc2S1(=O)=O,inactive
14,Cc1ccc2nc(CN)cn2c1,inactive
15,C[C@@H]1O[C@H](O[C@@H]2[C@H](O)C[C@@]3(C)[C@@H](CC[C@]4(C)[C@H]3CC=C3[C@H]5CC(C)(C)CC[C@@]5(C(=O)O[C@H]5O[C@@H](C)[C@@H](O)[C@H](O[C@H]6OC[C@@H](O)[C@@H](O)[C@@H]6O)[C@H]5O[C@@H]5O[C@H](C)[C@H](O)[C@H](O[C@@H]6OC[C@H](O)[C@H](O[C@@H]7O[C@H](C)[C@@H](O)[C@H](O)[C@@H]7O)[C@H]6O)[C@H]5O)[C@@H](O)C[C@@]34C)[C@]2(C)CO)[C@@H](O)[C@H](O[C@H]2OC[C@@H](O)[C@@H](O[C@H]3OC[C@@H](O[C@H]4OC[C@@](O)(CO)[C@@H]4O)[C@@H](O)[C@@H]3O)[C@@H]2O)[C@@H]1O,inactive
16,C[C@@H]1CN([C@H](C)CO)C(=O)c2cc(NC(=O)Nc3cccc4ccccc34)ccc2O[C@@H](C)CCCCO[C@@H]1CN(C)Cc1ccc(C(=O)O)cc1,inactive
17,COc1ccc(S(=O)(=O)Nc2ccc3c(c2)CC(=O)N([C@H](C)CO)C[C@@H](C)[C@@H](CN(C)Cc2ccc(Cl)c(Cl)c2)O3)cc1,active
18,CC(C)[Si]1(C(C)C)OCc2cc(-c3ccc(-c4ccc(Cl)c(Cl)c4)o3)nc(-c3ccc(Oc4ccccc4)cc3)c21,inactive
19,COc1cccc(NC(=O)N[C@H]2CC[C@H](CC(=O)N3CCN(C)CC3)O[C@H]2CO)c1,inactive
20,O=C1CCC(C(=O)N2CSCC2C(=O)O)N1 (stereo not drawn),active
21,COc1ccc2c3c([nH]c2c1)[C@H](CO)N(C[C@]13CCN(CC1)CC1CCCCC1)C(=O)Nc1cccc(c1)F,active
22,CO[C@H]1CN(C)C(=O)c2ccc(NC(=O)Nc3ccc(Cl)cc3)cc2OC[C@@H](C)N(C(=O)Nc2c(C)noc2C)C[C@@H]1C,inactive

row,Structure (SMILES),cytotoxicity call
1,COc1ccc(NC(=O)Nc2ccc3c(c2)C(=O)N([C@H](C)CO)C[C@@H](C)[C@@H](CN(C)Cc2ccc(Oc4ccccc4)cc2)O3)cc1,inactive
2,CO[C@H]1CN(C)C(=O)c2cc(NC(=O)NC(C)C)ccc2OC[C@H](C)N(Cc2ccc(-c3ccccn3)cc2)C[C@H]1C,inactive
3,O=C(CN1CCNCC1)c1ccc(F)cc1,inactive
4,CN(C)CC#Cc1ccc([C@@H]2[C@H]3CN(C(=O)c4cccnc4)CC(=O)N3[C@H]2CO)cc1,inactive
5,C[C@@H]1CN([C@H](C)CO)C(=O)c2cc(NS(=O)(=O)c3ccc(Cl)cc3)ccc2O[C@@H](C)CCCCO[C@@H]1CN(C)S(=O)(=O)c1ccc(Cl)cc1,inactive
6,Cc1noc(C)c1NC(=O)Nc1ccc2c(c1)C(=O)N([C@H](C)CO)C[C@H](C)[C@H](CN(C)S(=O)(=O)c1ccccc1)OCCCC[C@H](C)O2,inactive
7,C[C@H]1CN([C@@H](C)CO)C(=O)Cc2cc(NC(=O)Nc3ccc(C(F)(F)F)cc3)ccc2O[C@H]1CN(C)Cc1ccc(C(F)(F)F)cc1,active
8,COc1ccccc1C#Cc1ccc2c(c1)O[C@@H](CN(C)Cc1cncnc1)[C@H](C)CN([C@H](C)CO)S2(=O)=O,inactive
9,COc1ccc(-c2cnc3c(c2)C(=O)N([C@@H](C)CO)C[C@@H](C)[C@H](CN(C)C(=O)Cc2ccncc2)O3)cc1,inactive
10,C[C@@H]1CN([C@@H](C)CO)S(=O)(=O)c2ccc(C#Cc3ccncc3)cc2O[C@@H]1CN(C)C(=O)Nc1ccc2c(c1)OCO2,active
11,Cc1ccc(OC(=O)N(C)C[C@@H]2OCc3ccccc3-c3ccccc3C(=O)N([C@H](C)CO)C[C@H]2C)cc1,inactive
12,O=C1c2ccccc2[C@](Cc2ccccc2I)(C(=O)O)[C@H](c2ccc(CO)cc2)N1C1CCCCC1,inactive
13,COCCOC(=O)N1C(=O)[C@@]2(c3cc(C#CCCO)ccc31)[C@H](c1ccc(O)cc1)N1[C@H](c3ccccc3)[C@H](c3ccccc3)OC(=O)[C@H]1[C@@H]2C(=O)N1CCc2cc(OC)c(OC)cc2C1,inactive
14,C[C@H](CO)N1C[C@H](C)[C@@H](CN(C)S(=O)(=O)c2ccccc2)Oc2ccc(NC(=O)Nc3cccc4ccccc34)cc2C1=O,inactive
15,C[C@@H]1CN([C@@H](C)CO)C(=O)c2cccc(NS(=O)(=O)c3cccs3)c2O[C@H]1CN(C)S(=O)(=O)c1ccccc1,inactive
16,C[C@H](CO)N1C[C@H](C)[C@H](CN(C)C(=O)c2ccccc2)OCCCC[C@H](C)Oc2ccc(NS(=O)(=O)c3cccs3)cc2C1=O,inactive
17,C[C@H]1CN([C@@H](C)CO)C(=O)c2cccc(NC(=O)c3nc4ccccc4s3)c2O[C@H]1CN(C)Cc1ccc(C(=O)Nc2ccccc2N)cc1,inactive
18,C[C@@H]1CCCCO[C@@H](CN(C)C(=O)Nc2cccc3ccccc23)[C@@H](C)CN([C@@H](C)CO)C(=O)c2cc(NC(=O)NC3CCCCC3)ccc2O1,inactive
19,C[C@H]1CN([C@@H](C)CO)C(=O)c2c(c3ccccc3n2C)-c2ccccc2CO[C@H]1CN(C)Cc1ccccc1,inactive
20,CC(=O)N[C@@H]1CC[C@H](CCNC(=O)C2CC2)O[C@H]1CO,inactive
21,CCCNC(=O)Nc1ccc2c(c1)OC[C@@H](C)N(C(=O)C1CCOCC1)C[C@H](C)[C@@H](OC)CN(C)C2=O,inactive
